Compound activity deposited in PubChem BioAssay by several laboratories.
BCLXL inh – inhibitors of human Bcl-xL, primary screen, biochemical, fluorescence polarization, HTS | inhibition, % at 10.9 µM | actives 0.7% (n = 320,000) | Bcl-2-like protein 1 (Homo sapiens), Q07817 | GST-Bcl-xL / FITC-Bim BH3 peptide fluorescence polarization;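 active means inhibition above the mean of all tested compounds plus 3 SD, cutoff set per campaign, cut at about 30% in these data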;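 further: 0% = DMSO wells and 100% = unlabeled Bim-BH3 peptide competitor; inhibitors lower millipolarization by displacing the labeled peptide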
GLD-1 TGE inh – GLD-1/TGE RNA complex disruptors, primary screen, biochemical, fluorescence polarization. actives 0.44% (n = 320,000). inhibition, % at 5.96 µM. purified GLD-1 + fluorescein TGE RNA. AID 2280, 2010;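 active means percent inhibition above a per-plate cutoff, the plate mean of test compounds plus 3 SD, cut at about 30% in these data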;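 further: 0% = DMSO wells with GLD-1 and probe and 100% = wells lacking GLD-1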
eLon inh – inhibitors of E. coli Lon protease, primary screen, biochemical, fluorescence polarization. P0A9M0. inhibition, % at 7.94 µM. AID 602123, 2011. purified E. coli Lon protease. actives 0.42% (n = 360,000); in the data active means inhibition above about 13%, passing the limit was not always enough;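 further: 0% = enzyme with probe and DMSO and 100% = no enzyme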
Target sequence (P0A9M0 whole entry, looked up): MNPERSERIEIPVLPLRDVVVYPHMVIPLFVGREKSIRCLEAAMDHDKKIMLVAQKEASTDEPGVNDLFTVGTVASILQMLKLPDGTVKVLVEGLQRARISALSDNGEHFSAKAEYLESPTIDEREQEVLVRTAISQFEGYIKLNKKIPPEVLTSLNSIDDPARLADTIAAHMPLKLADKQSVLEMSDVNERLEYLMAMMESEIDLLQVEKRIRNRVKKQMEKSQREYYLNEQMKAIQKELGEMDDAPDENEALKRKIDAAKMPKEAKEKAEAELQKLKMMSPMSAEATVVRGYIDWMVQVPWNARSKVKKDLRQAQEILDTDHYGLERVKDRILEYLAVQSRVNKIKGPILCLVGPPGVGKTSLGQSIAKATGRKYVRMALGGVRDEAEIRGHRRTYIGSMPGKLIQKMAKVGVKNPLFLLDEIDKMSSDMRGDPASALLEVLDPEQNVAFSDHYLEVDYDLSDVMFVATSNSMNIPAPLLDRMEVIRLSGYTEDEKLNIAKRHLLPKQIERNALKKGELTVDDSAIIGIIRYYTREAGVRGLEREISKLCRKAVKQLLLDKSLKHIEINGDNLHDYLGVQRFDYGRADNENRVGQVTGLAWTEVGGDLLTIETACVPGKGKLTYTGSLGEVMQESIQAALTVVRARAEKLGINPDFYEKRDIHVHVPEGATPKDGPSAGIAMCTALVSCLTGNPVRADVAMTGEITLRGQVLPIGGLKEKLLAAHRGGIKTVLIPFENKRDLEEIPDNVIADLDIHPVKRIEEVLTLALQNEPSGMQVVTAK
EBV gp42 inh – Epstein-Barr virus gp42 inhibitors, primary screen, biochemical, uHTS, fluorescence polarization. actives 0.42% (n = 220,000). Glycoprotein 42 (Epstein-Barr virus (strain AG876)), Q1HVG2. Fluorescence polarization binding assay, mP read-out. inhibition, % (tested at 21.74 µM); in the data active means inhibition above about 50%
MCL1 BIM primary – inhibitors of MCL1 binding to BIM-BH3, primary screen, biochemical, fluorescence polarization; Induced myeloid leukemia cell differentiation protein Mcl-1 (Homo sapiens), Q07820; GST-MCL1 / FITC-Bim-BH3 fluorescence polarization; inhibition, % at 10.9 µM; actives 0.68% (n = 320,000); AID 2057, 2009;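 active means inhibition above the mean inhibition of all tested compounds plus 3 SD, set per campaign, cut at about 40% in these data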;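 further: 0% = DMSO wells and 100% = unlabeled Bim-BH3 peptide control; higher means more loss of mP so more displacement of Bim peptide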
MEX-5 binding – MEX-5 zinc finger RNA-binding disruptors – biochemical, C. elegans, fluorescence polarization, MLPCN library, primary screen. AID 1832, 2009. actives 0.38% (n = 300,000). MEX-5/FITC-TCR2 RNA binding; stronger effect = lower value. activity score (negative = inhibition of binding), % at 10 µM. Zinc finger protein mex-5 (Caenorhabditis elegans), Q9XUB2;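 active means inhibition past about -25% in most replicates, and total fluorescence under double the plate's negative control median, limit read from the data; inconclusive means replicates evenly split on the limit, or fluorescence at least double controls; inactive means too little inhibition in most replicates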;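 further: 0% = DMSO and -100% = 5 µM competing unlabeled TCR2 RNA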
* hit, by the source's call. Hits are enriched below; roughly 1.4% of the tested compounds scored in any of these assays.

Screening CN(C)S(=O)(=O)c1ccc(C(=O)NCc2nnc(SCC(=O)N3CCCC3)o2)cc1 returned BCLXL inh 4, GLD-1 TGE inh 6, eLon inh -10, MCL1 BIM primary -3 and MEX-5 binding -1.
c1ccc(Nc2c(-c3ccco3)nc3ccccn23)cc1 was read as BCLXL inh 7, GLD-1 TGE inh -4, eLon inh 4, EBV gp42 inh -12, MCL1 BIM primary 6 and MEX-5 binding 0.
Screening COc1ccccc1N1C(C)=CC(=C(C#N)c2nc3ccccc3s2)C=C1C returned BCLXL inh 0, GLD-1 TGE inh -6, eLon inh -5, EBV gp42 inh 164*, MCL1 BIM primary -13 and MEX-5 binding -38*.
Screening Cc1ccccc1C(=O)NNC(=O)C1CC(=O)N(c2ccc3c(c2)OCCO3)C1 (stereo not given) returned BCLXL inh 4, GLD-1 TGE inh -2, eLon inh -2 and MCL1 BIM primary 8.
For O=C(Nc1nccs1)C(c1ccccc1)N1CCCC1 (stereo not given) the results were BCLXL inh 4, GLD-1 TGE inh 4, eLon inh -3, EBV gp42 inh 65*, MCL1 BIM primary 3 and MEX-5 binding 3.
For Clc1ccc(OCc2nnc(-c3ccccc3Br)o2)c(Cl)c1 the results were BCLXL inh 6, GLD-1 TGE inh 0, eLon inh -4, EBV gp42 inh 91*, MCL1 BIM primary 6 and MEX-5 binding 2.
Screening Oc1ccc2ccccc2c1C=Nc1ccc(Cl)cn1 returned BCLXL inh 1, GLD-1 TGE inh -9, eLon inh -3, EBV gp42 inh 82*, MCL1 BIM primary 5 and MEX-5 binding -1.
Screening C=CCc1cccc(C=Nc2cc(Br)ccc2O)c1O returned BCLXL inh 8, GLD-1 TGE inh 3, eLon inh -7, EBV gp42 inh 101*, MCL1 BIM primary 7 and MEX-5 binding 1.
For O=C(CN1CCSC1=O)N1CCN(S(=O)(=O)c2ccc(Cl)cc2)CC1 the results were BCLXL inh 3, GLD-1 TGE inh 3, eLon inh -2 and MCL1 BIM primary 4.
Cc1cc(C)nc(NN2C(=O)/C(=C/c3ccccc3)SC2=S)n1 was read as BCLXL inh 15, GLD-1 TGE inh 4, eLon inh 8, EBV gp42 inh -15, MCL1 BIM primary 14 and MEX-5 binding -6.
`CC(=O)N1CCc2[nH]c3ccc(C)cc3c2C1` gave BCLXL inh 16, GLD-1 TGE inh 18, eLon inh -1, MCL1 BIM primary 18 and MEX-5 binding -12.
`CCN(CC)c1ccc(/C=N/N2C(=O)c3ccccc3C2=O)c(O)c1` gave BCLXL inh 0, GLD-1 TGE inh -8, eLon inh -5, EBV gp42 inh -16, MCL1 BIM primary -6 and MEX-5 binding -1.
N#CCCCN1C(=O)C(=C(C#N)C#N)c2ccccc21 was read as BCLXL inh 6, GLD-1 TGE inh 6, eLon inh -4, EBV gp42 inh -4, MCL1 BIM primary 7 and MEX-5 binding 0.
Cn1cccc1CC(=O)N/N=C\c1c2ccccc2cc2ccccc12 was read as BCLXL inh 33*, GLD-1 TGE inh 18, eLon inh 1, EBV gp42 inh -4, MCL1 BIM primary 51* and MEX-5 binding -4.
`Cc1ccccc1OCC(=O)N/N=C/c1ccc([N+](=O)[O-])o1` gave BCLXL inh 11, GLD-1 TGE inh 1, eLon inh -8, EBV gp42 inh -10, MCL1 BIM primary 18 and MEX-5 binding 3.
`Oc1ccc(-c2cn3ccccc3n2)cc1O` gave BCLXL inh 21, GLD-1 TGE inh 10, eLon inh 3, MCL1 BIM primary 30 and MEX-5 binding -28*.
`COc1ccc(S(=O)(=O)N2CCOCC2)cc1NC(=O)c1cccc(-n2cccc2)c1` gave BCLXL inh -10, GLD-1 TGE inh 3, eLon inh -15, MCL1 BIM primary 8 and MEX-5 binding 4.
For CCOC(=O)/C(C#N)=C/c1cc2ccccc2nc1N1CCCCC1 the results were BCLXL inh 6, GLD-1 TGE inh -5, eLon inh -9, EBV gp42 inh 60*, MCL1 BIM primary -3 and MEX-5 binding -39*.
For COC(=O)c1ccc(/C=N\N2CCN(Cc3ccc(C)cc3)CC2)cc1 the results were BCLXL inh 2, GLD-1 TGE inh 1, eLon inh 142*, EBV gp42 inh -21, MCL1 BIM primary 4 and MEX-5 binding 1.
`N#C/C(=C\c1ccc([N+](=O)[O-])o1)C(=O)Nc1ccc(F)cc1` gave BCLXL inh 41*, GLD-1 TGE inh 29, eLon inh -48, EBV gp42 inh 6, MCL1 BIM primary 28 and MEX-5 binding 0.
Screening COc1cccc(/C=C/C(=O)OCC(=O)Nc2ccc(Cl)cn2)c1 returned BCLXL inh 0, GLD-1 TGE inh -5, eLon inh 14*, EBV gp42 inh -18, MCL1 BIM primary 8 and MEX-5 binding 5.
Screening Cc1ccc(/C(O)=C/c2nc3cc(C)ccc3oc2=O)cc1 returned BCLXL inh -7, GLD-1 TGE inh -1, eLon inh 2, EBV gp42 inh -1, MCL1 BIM primary -17 and MEX-5 binding -120*.
O=c1cc(CN2CCN(c3ccccc3)CC2)c2ccccc2o1 was read as eLon inh -3.
`CC(C)(C)Nc1ncnc2c1cnn2-c1ccccc1` gave BCLXL inh 13, GLD-1 TGE inh 8, eLon inh -2, MCL1 BIM primary 6 and MEX-5 binding 2.
`Cc1cc(NC(=O)c2cc(-c3ccccc3)on2)no1` gave BCLXL inh -1, GLD-1 TGE inh 5, eLon inh -6, EBV gp42 inh -18, MCL1 BIM primary -6 and MEX-5 binding -1.
Cc1ccc(N2C(=O)c3cccc4c(C(=O)O)ccc(c34)C2=O)cc1 was read as BCLXL inh 2, GLD-1 TGE inh 0, EBV gp42 inh -20, MCL1 BIM primary 2 and MEX-5 binding 3.
`Cc1cc(C(=O)OCC(=O)Nc2c(Cl)cccc2C(F)(F)F)c(C)o1` gave BCLXL inh 46*, GLD-1 TGE inh 1, eLon inh -7, MCL1 BIM primary -11 and MEX-5 binding 0.
CCC(C)C(NC(=O)CCC(=O)OCC(=O)[C@@]1(O)CCC2[C@@H]3CCC4=CC(=O)C=C[C@]4(C)C3[C@@H](O)C[C@@]21C)C(=O)O (stereo not given in full) was read as BCLXL inh -3, GLD-1 TGE inh 0, eLon inh -6, MCL1 BIM primary -5 and MEX-5 binding -1.
For Cc1cc2cc(NC(=O)c3ccco3)ccc2[nH]1 the results were BCLXL inh 5, GLD-1 TGE inh -4, eLon inh 1, EBV gp42 inh -4, MCL1 BIM primary 4 and MEX-5 binding 0.
